Assay results from PubChem BioAssay AID1508600 (Functional Genomics Laboratory (NCATS/FGL), 2020).
About 3,700 (7%) of roughly 53,000 sequences were called active. The entries come from a sample that favours actives as a whole. Values without a mark were called inactive.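 Rule for the calls: active = gene knockdowns whose robust z-score for IL-1 alpha signal is at least 2 or at most -2, so actives lie on both sides; inactive = the rest.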

Assay: Components of the Cytosolic LPS Sensing Pathway: Gene Identification via Genome-wide siRNA Screen;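 note: robust z of the log signal after scaling to non-targeting control siRNA wells of the plate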
Conditions: RAW264.7 macrophages, IL-1a HTRF, actives lie on both sides, screened at 100 nM (by protocol), cells primed 5 h with Pam3CSK4 first
In short: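 RAW264.7; siRNA 100 nM final, RNAiMAX, 48h 37 degrees C; Pam3CSK4 5 h; LipidA + TransIT-TKO 24 h; IL-1a HTRF; CellTiter-Glo viability; robust z vs negative-control median.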

Sequence | z-score
GGUACUGGAUCAAAGAAACTT against Gm11992 | -1.75
GGAACUGUGAGACUUUUAGTT against Rabgap1 | 0.532
GGAGCCUCUAGGAAACAAATT against Slc28a3 | 0.309
GCUACCGUGGGCGAUGUAATT against Dbi | -0.37
GGUGACAGGAAAGUUCUGUTT against Gsdmc2 | 2.07 (active)
GGUUUAUGAGCUCUACGCCTT against Tmem11 | -0.843
GCUGAGACUUCGAGCCUAUTT against Polr2c | -0.976
GGACAAGUCGAGUUUCAAGTT against Zfp503 | 1.98
GGGAAUUUACUGCAGGAUATT against Itln1 | 2.72 (active)
CCUCUACUCAAGUUUACUUTT against Casq2 | 0.417
GGGAAGAGCCCUAAUAUUATT against Aldh1a2 | -0.098
CCUAAAUUAGUAGGACGGUTT against Cdkn1a | 0.675
GGCCAAAGGCAUCAGGCAUTT against Gsto2 | -1.7
GGAUCUUUACUGCUUUGUGTT against Picalm | 2.42 (active)
GCUACUGCACAAAGUUACGTT against Ankrd36 | -0.0351
GCUACCAUCUGCUAAUACATT against Smg1 | 3.65 (active)
GGGAGCGGAGCAAACAUAATT against Olfr1370 | 0.675
CCUGCCAAUCUGUCUAAGUTT against Haus1 | -0.121
GGACACCACGUUCACCAAGTT against Rbm38 | -0.36
CGAAGCACAUAUCUUUGAUTT against Zfp41 | 0.444
GCCUUUAACAGCUCUUAAUTT against Gm4894 | 0.999
GCAUGAAUUCAAAUUGCCATT against Adgrl4 | -0.981

Sequence | z-score
GGAACAGCAGCAGAGUGAATT against Gkap1 | -1.09
GGGUGCUCUGAAGAAGCAATT against Olfr488 | -2.04 (active)
GCUGGCUGUUGGAUAAGUGTT against Olfr1112 | 2.45 (active)
CGUAGACAUGGCCUUUUUUTT against Dipk1c | -0.863
GGCCAGCUCUCUUUUGCUATT against Cflar | 2.5 (active)
GGAGAGUACAGACACUGAGTT against Masp2 | -0.22
GCCAACCUCUGUGUGUAUUTT against Olfr1263 | 0.799
GCAACGAAGUGAAUUUGUUTT against Epha5 | -0.139
CGGAUUUCAUGGCUCAAGATT against Gfm2 | -0.123
GCCUACGUUACCUUGAUCCTT against Slc16a12 | 0.0774
GGACUUUGAGAAAGCAUUCTT against Pck1 | -2.03 (active)
UGAGUUGUUUCCAGCUAAATT against Uts2b | -0.506
GGAACAUGACAUUUUUGUCTT against Smdt1 | -0.561
GGCAACUGUGUUCUCACGATT against Ddx58 | -1.22
GGUCAAUCUUUGGAGUAUUTT against Stk39 | -0.129
GGUCAAUUCCAUGAUUACGTT against Pgm3 | 0.538
GGACAAGCAAGGUCAAUCATT against Taar1 | -1.11
GGCAGAAGAAGAGUUCAACTT against Atp6v1e1 | -1.1
GGUCCCUGUGAACAAGCUGTT against Serpinf1 | 1.12
CCAUCUAUGGUAUGGAGCGTT against Abcg4 | 0.606
GGUGACACCCAGAAUGAGCTT against Htatsf1 | 1.81
GGAGGCCUUGUACUUACACTT against Rspo1 | 1.26

Sequence | z-score
GCACUAGAAGUGUCUUUUCTT against Cdhr1 | 2.17 (active)
GGAAUUCUCUAUACCAAGATT against P2ry10b | 0.51
CCGUGGCGUAUGUGAUCAATT against Map3k5 | -0.249
GGUAGCAUAGGCUAGCAUATT against Crcp | 0.0494
CGCAAGAUCCUCAAACGAGTT against Proc | -0.358
GGACAAUUCAGAGUGAUAGTT against Mog | -2.21 (active)
GGCCUAAAUUGACAAACUUTT against Oga | 1.04
GGAUUGCCCUGUGGACAAGTT against Nr4a1 | 0.963
GCUACGAGAUUCUUGUUGCTT against Taar3 | -0.615
GACUACAAAGGAGAGCAAATT against Igfbp6 | 2.07 (active)
GGACUAUUGUCUCAUUUGATT against Olfr1189 | 1.04
CCUGGCCAUGUCGAAAGAUTT against Pla2g6 | 0.716
GGUCUAUUUGACCUCUUAATT against Bcl2l13 | 2.22 (active)
GGAAGUUGUUGGGAACUUCTT against Afmid | -0.401
CCUCUUAUCUCGAACAUUATT against Dsn1 | 0.95
GCACUGGAAUCAAACCAUCTT against Ppp2r5b | 0.444
GGAAUACAUUCCUUUUAAGTT against Gpx3 | -1.27
CCGUAAGAAGGAAAACGCATT against Kcnd1 | -0.506
GGUGUCUGCUUCUUCAAAGTT against Slc25a26 | -2.33 (active)
GGAAAUCUGAAGAAUCAAGTT against Zup1 | -0.621
CCUGCUCCUUACAUCUCGCTT against Foxred2 | 1.51
CGGUAUCUUGGUCAACCUGTT against Naaa | 0.955

Sequence | z-score
GCUAUAAUUUGACAGUUAGTT against Lrba | 0.0367
GCAGCAGGAAGGAUCAUUCTT against Ly6h | -0.0488
GCCAUGCUCACUGAACUUCTT against Nanp | -2.3 (active)
CCUGAGAUUGGGAAAUUCUTT against Engase | 2.02 (active)
GGGAUUACCAAAAAGGCAUTT against Senp7 | 0.128
CGGCGUAUGAGGAUUGGUUTT against Atp8b1 | -0.739
GCCUAACCUGGUAUCCCAGTT against Zfp92 | -1.03
GGCUGUGAUCUCCUGGCUUTT against Rnft2 | -1.46
GGACUUUGUACAUUGUUUUTT against Actb | 2.2 (active)
GGCCUUGAUUCAAUUCAACTT against Tgm6 | 0.812
GCUGAAAUCCAGGAUAGAGTT against Zw10 | -2.03 (active)
GCUCGAAGAAAGGCCCUGATT against B430306N03Rik | -0.509
GGUCCAAAAGUUGUUUCAATT against Oga | 3.12 (active)
GGCUUUGGUCAAGGAGAAGTT against Pias4 | -1.32
GGAUAUAACCAUCCUCUGUTT against Zscan29 | 0.578
CCCAACACAAUAUUUGCCATT against Nfyc | 0.019
GGAUCUCUUUGUUAAUGGUTT against Mall | 0.715
GCUAUUCUGUCUACGUGUATT against H2bc18 | -0.356
CGAGAUGAAUUUCUAGUAGTT against Tubgcp3 | 1.47
GGAAUUCAGUGAAUGUCAUTT against Gapvd1 | -2.28 (active)
GCAACUAUCCACUCUCUGCTT against Emg1 | 0.977
CGCACACAGUCGUAUGUACTT against Ryr1 | -1.21

Sequence | z-score
CGUUCUUGAGAGUCGAUCATT against Smoc2 | -0.19
GGCAGUCACUGGCUAAAUGTT against Ugt2a1 | 2.13 (active)
GGAAGAACCCUGCUACAUCTT against Mrpl37 | 0.764
GGAAGCCUAGUUUUUUUAATT against Csnk2a1 | 2.89 (active)
GGAGUAUCGUAAUGCGGACTT against C4b | 0.598
GGAAGAAAGAGAGGUGUGATT against Nxf2 | -2.26 (active)
GCUAUCUCUGCUAAUAAAGTT against Col6a1 | -0.203
GGAACUUUAUGUCUCCUACTT against Lrrc56 | -0.988
GGUGUGGAAGUCAGUUUAATT against Serpinb3a | 2.53 (active)
GGAACCUAUUGCUGUUUUATT against Map2k3 | -0.756
GGACAAAUUGUAUGGCGAATT against Hecw2 | -0.402
GGUCAACUCUAAGAUGCUGTT against 9930012K11Rik | 1.35
GGAUGUGAAACAUGCUUUUTT against Olfr1030 | 0.536
GGGCACCUAUUCAGAUACCTT against Map2 | 0.685
GGCUGUGACUCUGGAUUUGTT against Bdh1 | -0.985
UAAGGCCAUCUAGUGGAGATT against C8g | -0.199
CCCAAUGACAAUAAAGACCTT against Mmp25 | -0.936
GGACAUUUUCUUUGGAAAATT against Ccnl1 | 0.194
GGCCAGCAGACUAUUUAUUTT against Derl1 | 0.304
GAAGCGAUGCUCAGAUCCATT against Serpina1d | 0.136
